According to the supplement of paper PMC10849652:
About 8,800 targets were measured; listed, in parts, are those with a hit and a random draw of the rest. About 0.5% of all pairs of compound and target were hits. Unmarked numbers belong to inactive results.

Assays:
Experiment in all cases: log2 fold change, soluble protein after heating vs DMSO (PISA); higher = thermal stabilisation; K562 lysate, 10 uM; active = over 0.2 and 3.5 SD of the protein, either way, in both replicates (recomputed)
vemurafenib = compound: CCCS(=O)(=O)Nc1ccc(F)c(C(=O)c2c[nH]c3ncc(-c4ccc(Cl)cc4)cc23)c1F [vemurafenib]
Summary of the method: (§1)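 Thermal stability, expressed as log-two fold change relative to solvent controls, is given from duplicates. Crude K562 extract in PBS pH 7.4 with 1 mM MgCl2, at 1 mg/mL protein, was treated with 10 μM compound for 30 min and heated in aliquots for 3 min across 48°C-58°C. After pooling, adjustment to 0.5% NP-40 at 4°C and centrifugation at 21,000xg for 90 min, supernatant protein was measured by TMTpro 16plex LC-MS/MS with channel sums equalised.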

[1] = compound: CCCS(=O)(=O)Nc1ccc(F)c(C(=O)c2c[nH]c3ncc(Cl)cc23)c1F
Summary of the method: as §1

barasertib = compound: CCN(CCCOc1ccc2c(Nc3cc(CC(=O)Nc4cccc(F)c4)[nH]n3)ncnc2c1)CCOP(=O)(O)O [barasertib]
Summary of the method: as §1

[2] = compound: CC[C@@H]1C(=O)N(C)c2cnc(Nc3ccc(C(=O)NC4CCN(C)CC4)cc3OC)nc2N1C1CCCC1
Summary of the method: as §1

volasertib = compound: CC[C@@H]1C(=O)N(C)c2cnc(Nc3ccc(C(=O)N[C@H]4CC[C@H](N5CCN(CC6CC6)CC5)CC4)cc3OC)nc2N1C(C)C [volasertib]
Summary of the method: as §1

[3] = compound: CCn1c(C(=O)N(C2CC2)C2CC2)cc2c3c(ncn3C)c(Nc3cc(C)n(C)n3)nc21
Summary of the method: as §1

[4] = compound: CCn1cc(-c2ccnc3[nH]c(-c4cccc(CN(C)C)c4)cc23)c(-c2ccc(NC(=O)N(C)C)cc2)n1
Summary of the method: as §1

[5] = compound: CN1CCC(CNc2ccc3ncc(-c4cccc(OC(F)(F)F)c4)n3n2)CC1
Summary of the method: as §1

saracatinib = compound: CN1CCN(CCOc2cc(OC3CCOCC3)c3c(Nc4c(Cl)ccc5c4OCO5)ncnc3c2)CC1 [saracatinib]
Summary of the method: as §1

sotrastaurin = compound: CN1CCN(c2nc(C3=C(c4c[nH]c5ccccc45)C(=O)NC3=O)c3ccccc3n2)CC1 [sotrastaurin]
Summary of the method: as §1

Chain of UniProt Q96B23 (Q96B23 whole entry, looked up): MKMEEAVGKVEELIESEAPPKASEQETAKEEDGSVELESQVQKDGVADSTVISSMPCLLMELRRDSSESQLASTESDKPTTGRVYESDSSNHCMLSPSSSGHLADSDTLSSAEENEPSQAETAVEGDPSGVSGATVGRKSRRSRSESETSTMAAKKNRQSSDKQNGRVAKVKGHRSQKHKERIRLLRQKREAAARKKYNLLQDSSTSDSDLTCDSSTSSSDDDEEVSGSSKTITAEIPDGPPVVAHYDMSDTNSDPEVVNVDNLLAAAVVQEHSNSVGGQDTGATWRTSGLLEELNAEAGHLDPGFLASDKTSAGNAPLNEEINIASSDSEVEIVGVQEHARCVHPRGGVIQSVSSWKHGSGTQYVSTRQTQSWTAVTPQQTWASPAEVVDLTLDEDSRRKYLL
Chain of UniProt P20248 (P20248 whole entry, looked up): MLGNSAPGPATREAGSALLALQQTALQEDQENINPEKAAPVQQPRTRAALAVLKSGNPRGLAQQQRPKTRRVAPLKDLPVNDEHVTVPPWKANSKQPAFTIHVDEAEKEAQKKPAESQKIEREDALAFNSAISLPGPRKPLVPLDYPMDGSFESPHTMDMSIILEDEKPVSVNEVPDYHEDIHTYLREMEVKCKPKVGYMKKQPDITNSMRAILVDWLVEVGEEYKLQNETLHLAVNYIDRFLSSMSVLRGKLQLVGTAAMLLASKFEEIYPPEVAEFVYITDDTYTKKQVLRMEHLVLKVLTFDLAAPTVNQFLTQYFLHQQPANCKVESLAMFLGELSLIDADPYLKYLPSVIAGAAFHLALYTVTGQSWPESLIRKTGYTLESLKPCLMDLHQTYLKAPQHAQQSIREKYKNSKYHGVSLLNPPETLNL
Chain of UniProt Q12873 (Q12873 whole entry, looked up): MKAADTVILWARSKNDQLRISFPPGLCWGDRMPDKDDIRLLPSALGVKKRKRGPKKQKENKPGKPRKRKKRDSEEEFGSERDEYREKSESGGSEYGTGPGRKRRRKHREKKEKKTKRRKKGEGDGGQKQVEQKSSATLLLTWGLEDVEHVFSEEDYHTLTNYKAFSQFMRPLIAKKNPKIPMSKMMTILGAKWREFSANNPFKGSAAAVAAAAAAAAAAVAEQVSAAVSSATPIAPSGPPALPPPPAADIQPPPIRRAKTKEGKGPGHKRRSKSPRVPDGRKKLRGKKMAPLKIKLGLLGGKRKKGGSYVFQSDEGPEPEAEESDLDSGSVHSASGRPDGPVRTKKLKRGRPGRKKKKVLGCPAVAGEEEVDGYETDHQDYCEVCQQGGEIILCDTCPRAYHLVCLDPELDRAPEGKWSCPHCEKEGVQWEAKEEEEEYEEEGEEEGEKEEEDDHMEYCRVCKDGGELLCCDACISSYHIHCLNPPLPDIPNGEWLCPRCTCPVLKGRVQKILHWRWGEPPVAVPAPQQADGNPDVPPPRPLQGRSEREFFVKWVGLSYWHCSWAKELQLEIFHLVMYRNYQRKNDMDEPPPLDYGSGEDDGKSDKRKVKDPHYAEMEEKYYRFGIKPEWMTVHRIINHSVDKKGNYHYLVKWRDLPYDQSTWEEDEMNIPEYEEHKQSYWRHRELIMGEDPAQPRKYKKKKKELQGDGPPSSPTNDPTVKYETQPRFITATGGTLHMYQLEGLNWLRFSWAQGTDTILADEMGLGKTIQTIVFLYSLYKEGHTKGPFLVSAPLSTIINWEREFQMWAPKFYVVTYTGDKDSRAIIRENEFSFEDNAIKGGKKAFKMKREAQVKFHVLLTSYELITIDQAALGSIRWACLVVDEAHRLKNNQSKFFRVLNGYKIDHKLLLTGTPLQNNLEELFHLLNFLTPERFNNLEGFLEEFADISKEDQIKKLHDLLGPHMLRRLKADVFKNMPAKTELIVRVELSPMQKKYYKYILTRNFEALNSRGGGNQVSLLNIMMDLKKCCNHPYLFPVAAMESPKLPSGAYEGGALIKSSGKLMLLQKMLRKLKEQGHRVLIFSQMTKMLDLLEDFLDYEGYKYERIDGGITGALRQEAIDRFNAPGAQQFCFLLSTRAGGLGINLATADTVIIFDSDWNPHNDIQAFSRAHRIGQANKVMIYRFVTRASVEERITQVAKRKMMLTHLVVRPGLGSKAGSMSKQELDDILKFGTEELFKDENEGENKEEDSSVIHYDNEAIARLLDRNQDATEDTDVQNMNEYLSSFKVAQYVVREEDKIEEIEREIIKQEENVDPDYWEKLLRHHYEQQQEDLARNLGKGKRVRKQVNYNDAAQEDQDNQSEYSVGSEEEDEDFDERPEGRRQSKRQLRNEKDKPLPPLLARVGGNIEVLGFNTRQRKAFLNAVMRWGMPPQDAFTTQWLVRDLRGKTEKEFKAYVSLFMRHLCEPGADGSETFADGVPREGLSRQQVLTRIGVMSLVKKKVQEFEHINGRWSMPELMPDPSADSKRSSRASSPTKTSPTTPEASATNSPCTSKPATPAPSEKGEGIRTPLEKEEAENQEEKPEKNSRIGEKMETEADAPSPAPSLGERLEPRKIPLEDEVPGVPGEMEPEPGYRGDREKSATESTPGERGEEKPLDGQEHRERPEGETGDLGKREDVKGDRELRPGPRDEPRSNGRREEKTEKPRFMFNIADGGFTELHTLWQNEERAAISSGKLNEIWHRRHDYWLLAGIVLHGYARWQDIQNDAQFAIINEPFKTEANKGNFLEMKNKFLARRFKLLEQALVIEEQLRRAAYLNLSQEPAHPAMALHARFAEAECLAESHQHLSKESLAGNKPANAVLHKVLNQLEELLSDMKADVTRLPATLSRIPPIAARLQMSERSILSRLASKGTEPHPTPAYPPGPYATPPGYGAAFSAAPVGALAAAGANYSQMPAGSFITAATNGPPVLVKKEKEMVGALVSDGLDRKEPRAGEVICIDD
Chain of UniProt Q6PJG6 (Q6PJG6 whole entry, looked up): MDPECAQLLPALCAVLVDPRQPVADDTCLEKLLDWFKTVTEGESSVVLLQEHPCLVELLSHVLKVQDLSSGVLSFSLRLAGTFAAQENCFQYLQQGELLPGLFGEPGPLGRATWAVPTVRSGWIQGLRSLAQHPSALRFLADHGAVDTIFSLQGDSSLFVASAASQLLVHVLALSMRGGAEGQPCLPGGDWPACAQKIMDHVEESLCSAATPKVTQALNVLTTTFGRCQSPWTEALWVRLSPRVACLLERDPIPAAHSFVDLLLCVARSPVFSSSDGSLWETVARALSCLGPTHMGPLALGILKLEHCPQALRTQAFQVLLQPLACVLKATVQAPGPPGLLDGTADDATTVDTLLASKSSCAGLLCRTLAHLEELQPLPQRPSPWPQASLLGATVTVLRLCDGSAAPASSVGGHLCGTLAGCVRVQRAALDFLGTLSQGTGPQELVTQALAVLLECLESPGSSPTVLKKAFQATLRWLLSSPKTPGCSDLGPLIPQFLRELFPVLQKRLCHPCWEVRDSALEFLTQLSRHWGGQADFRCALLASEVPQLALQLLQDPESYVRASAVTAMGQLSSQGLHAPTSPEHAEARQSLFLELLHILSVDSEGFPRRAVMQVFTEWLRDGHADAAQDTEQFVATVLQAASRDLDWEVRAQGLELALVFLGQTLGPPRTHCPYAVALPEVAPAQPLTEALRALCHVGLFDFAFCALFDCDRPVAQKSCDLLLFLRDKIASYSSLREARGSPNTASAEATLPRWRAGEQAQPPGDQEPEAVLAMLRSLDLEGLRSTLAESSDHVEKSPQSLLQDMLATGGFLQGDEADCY
Chain of UniProt Q9Y487 (Q9Y487 whole entry, looked up): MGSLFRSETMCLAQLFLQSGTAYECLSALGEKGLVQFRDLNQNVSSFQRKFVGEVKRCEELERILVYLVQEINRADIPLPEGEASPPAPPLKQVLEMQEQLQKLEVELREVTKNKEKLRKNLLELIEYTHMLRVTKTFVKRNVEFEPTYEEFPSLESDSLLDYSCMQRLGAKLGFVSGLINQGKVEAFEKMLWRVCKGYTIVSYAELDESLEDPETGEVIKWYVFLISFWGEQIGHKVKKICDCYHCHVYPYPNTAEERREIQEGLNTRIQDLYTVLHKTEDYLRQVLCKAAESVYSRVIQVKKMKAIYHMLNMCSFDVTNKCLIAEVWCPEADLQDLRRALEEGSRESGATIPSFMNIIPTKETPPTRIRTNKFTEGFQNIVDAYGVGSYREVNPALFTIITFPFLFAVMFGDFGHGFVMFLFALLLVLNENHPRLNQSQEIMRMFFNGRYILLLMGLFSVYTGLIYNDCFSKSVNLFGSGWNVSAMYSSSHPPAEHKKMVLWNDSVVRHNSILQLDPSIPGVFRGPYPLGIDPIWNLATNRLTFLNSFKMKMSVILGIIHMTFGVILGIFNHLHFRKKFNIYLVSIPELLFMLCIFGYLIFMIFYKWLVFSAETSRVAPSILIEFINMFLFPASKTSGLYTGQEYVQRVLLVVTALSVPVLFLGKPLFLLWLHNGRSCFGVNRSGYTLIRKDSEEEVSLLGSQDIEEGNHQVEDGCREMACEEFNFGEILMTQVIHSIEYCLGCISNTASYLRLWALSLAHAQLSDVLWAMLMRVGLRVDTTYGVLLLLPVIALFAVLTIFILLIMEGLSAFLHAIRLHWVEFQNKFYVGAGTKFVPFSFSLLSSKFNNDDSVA
Chain of UniProt P14635 (P14635 whole entry, looked up): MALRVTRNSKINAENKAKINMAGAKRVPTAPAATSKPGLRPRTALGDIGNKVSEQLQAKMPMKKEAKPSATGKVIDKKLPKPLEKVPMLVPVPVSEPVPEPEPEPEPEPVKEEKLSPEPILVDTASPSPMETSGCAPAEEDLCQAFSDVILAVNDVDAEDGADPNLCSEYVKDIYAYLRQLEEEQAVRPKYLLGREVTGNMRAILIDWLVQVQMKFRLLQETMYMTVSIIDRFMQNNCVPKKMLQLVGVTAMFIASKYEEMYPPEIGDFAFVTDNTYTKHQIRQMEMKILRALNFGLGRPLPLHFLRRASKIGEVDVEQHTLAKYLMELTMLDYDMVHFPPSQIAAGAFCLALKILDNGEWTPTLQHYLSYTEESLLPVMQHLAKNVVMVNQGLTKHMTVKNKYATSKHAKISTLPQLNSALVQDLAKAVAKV

| Target | log2 fold change (vemurafenib) | log2 fold change [1] | log2 fold change (barasertib) | log2 fold change [2] | log2 fold change (volasertib) | log2 fold change [3] | log2 fold change [4] | log2 fold change [5] | log2 fold change (saracatinib) | log2 fold change (sotrastaurin) |
| --- | --- | --- | --- | --- | --- | --- | --- | --- | --- | --- |
| CCNB1 (UniProt P14635) | 0.032 | -0.021 | 0.019 | 0.03 | -0.043 | -0.031 | -0.023 | -0.012 | 0.002 | -0.038 |
| CEPT1 (UniProt Q9Y6K0) | -0.031 | 0.006 | 0.08 | -0.006 | 0.042 | -0.079 | -0.102 | 0.084 | 0.037 | -0.008 |
| ATE1 isoform 2 (UniProt O95260) | 0.118 | -0.006 | 0.069 | 0.019 | -0.013 | 0.014 | 0.032 | 0.126 | 0.006 | -0.016 |
| C18orf25 (UniProt Q96B23) | -0.014 | 0.014 | 0.004 | 0.1 | -0.013 | -0.059 | -0.035 | 0.015 | -0.032 | 0.009 |
| CASP3 (UniProt P42574) | 0.002 | 0.015 | -0.024 | 0.034 | 0.013 | -0.011 | 0.279 (active) | -0.049 | -0.036 | -0.013 |
| BRAT1 (UniProt Q6PJG6) | 0.011 | -0.014 | 0.042 | -0.086 | -0.046 | 0.055 | -0.023 | -0.007 | 0.016 | 0.037 |
| CHD3 isoform 3 (UniProt Q12873) | -0.033 | 0.009 | 0.035 | -0.02 | -0.018 | -0.039 | -0.066 | -0.027 | 0.001 | 0.004 |
| CBR1 (UniProt P16152) | -0.009 | 0.011 | -0.013 | -0.019 | 0.004 | 0 | -0.096 | 0.077 | 0.037 | -0.047 |
| CDK13 (UniProt Q14004) | -0.124 | -0.031 | -0.061 | 0.002 | -0.123 | 0.106 | -0.09 | 0.04 | 0.074 | -0.036 |
| ATP6V0A2 (UniProt Q9Y487) | -0.035 | 0.013 | 0.037 | 0.071 | 0.005 | 0.017 | -0.117 | 0.14 | -0.007 | 0.029 |
| CDC7 (UniProt O00311) | 0.065 | 0.073 | -0.005 | 0.039 | -0.097 | -0.003 | -0.01 | -0.073 | 0.004 | 0.036 |
| CCNA2 (UniProt P20248) | -0.033 | -0.004 | -0.056 | 0.022 | -0.018 | -0.03 | -0.183 | 0.169 | 0.001 | 0 |
| CARD9 (UniProt Q9H257) | 0.03 | 0.026 | 0.008 | 0.068 | -0.001 | 0.011 | -0.036 | 0.013 | 0.014 | -0.01 |
| CDC42BPA isoform 6 (UniProt Q5VT25) | 0.01 | 0.036 | -0.006 | -0.111 | -0.043 | 0.021 | 0.062 | -0.118 | -0.021 | -0.023 |
| BLM (UniProt P54132) | 0.007 | 0.013 | -0.071 | -0.063 | -0.029 | 0.054 | 0.247 | -0.14 | -0.014 | -0.01 |
